Measurements as given in PubChem BioAssay (NCATS).
Inconclusive results are not listed. Calls of active or inactive are those of the source. Unless noted, calls come from the whole dose curve; as a rule, active = well fitted curve in the direction sought with a large enough effect; inconclusive = small, poorly fitted or top-dose-only effect, or another doubt; inactive = no such curve, though single readings can be large; an effect the other way counts as inactive or inconclusive.

How the values were obtained:
[1] = target: Bile acid receptor (Homo sapiens) (UniProt Q96RI1); test: qHTS assay for small molecule agonists of farnesoid X receptor signaling (AID 588527; calls by dose curve;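 note: series mostly up to about 77 µM; 0% = vehicle basal and 100% = reference agonist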); conditions: HEK293T FXR-UAS-bla, beta-lactamase ratio, 16 h; activation: stronger effect = higher value
Chain of Bile acid receptor (Homo sapiens) (Q96RI1 whole entry, looked up): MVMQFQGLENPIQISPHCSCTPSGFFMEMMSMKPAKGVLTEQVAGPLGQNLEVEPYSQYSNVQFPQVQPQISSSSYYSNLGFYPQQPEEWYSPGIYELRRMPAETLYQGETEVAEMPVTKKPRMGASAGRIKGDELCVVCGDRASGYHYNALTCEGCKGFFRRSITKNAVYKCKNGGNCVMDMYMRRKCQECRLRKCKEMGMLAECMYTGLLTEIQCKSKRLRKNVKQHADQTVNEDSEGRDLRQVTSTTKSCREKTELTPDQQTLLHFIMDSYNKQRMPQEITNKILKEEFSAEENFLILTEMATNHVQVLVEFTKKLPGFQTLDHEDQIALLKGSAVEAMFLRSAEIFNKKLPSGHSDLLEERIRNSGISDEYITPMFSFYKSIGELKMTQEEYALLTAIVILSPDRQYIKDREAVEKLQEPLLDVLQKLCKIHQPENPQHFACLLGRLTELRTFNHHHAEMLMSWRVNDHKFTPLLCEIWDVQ
Method in brief: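 FXR-UAS-bla HEK293T, 10% dialyzed FBS; cpds up to 92 uM titration, 16 h 37 C; CCF4 dye 2 h RT; fluorescence. Normalized to chenodeoxycholic acid 100 uM (100%) and DMSO (0%); Hill fit gives EC50, efficacy.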

[2] = target: Glucocorticoid receptor (Homo sapiens) (UniProt P04150); test: qHTS assay for small molecule antagonists of glucocorticoid receptor signaling (AID 588533; active = well fitted inhibition curve with a large enough effect in the signal ratio, with a control signal flat, not every such curve was filed as active; the % refers to the signal ratio; note: % is set by controls: 0 for no effect and ±100 for the full control effect)
Chain of Glucocorticoid receptor (Homo sapiens) (P04150 whole entry, looked up): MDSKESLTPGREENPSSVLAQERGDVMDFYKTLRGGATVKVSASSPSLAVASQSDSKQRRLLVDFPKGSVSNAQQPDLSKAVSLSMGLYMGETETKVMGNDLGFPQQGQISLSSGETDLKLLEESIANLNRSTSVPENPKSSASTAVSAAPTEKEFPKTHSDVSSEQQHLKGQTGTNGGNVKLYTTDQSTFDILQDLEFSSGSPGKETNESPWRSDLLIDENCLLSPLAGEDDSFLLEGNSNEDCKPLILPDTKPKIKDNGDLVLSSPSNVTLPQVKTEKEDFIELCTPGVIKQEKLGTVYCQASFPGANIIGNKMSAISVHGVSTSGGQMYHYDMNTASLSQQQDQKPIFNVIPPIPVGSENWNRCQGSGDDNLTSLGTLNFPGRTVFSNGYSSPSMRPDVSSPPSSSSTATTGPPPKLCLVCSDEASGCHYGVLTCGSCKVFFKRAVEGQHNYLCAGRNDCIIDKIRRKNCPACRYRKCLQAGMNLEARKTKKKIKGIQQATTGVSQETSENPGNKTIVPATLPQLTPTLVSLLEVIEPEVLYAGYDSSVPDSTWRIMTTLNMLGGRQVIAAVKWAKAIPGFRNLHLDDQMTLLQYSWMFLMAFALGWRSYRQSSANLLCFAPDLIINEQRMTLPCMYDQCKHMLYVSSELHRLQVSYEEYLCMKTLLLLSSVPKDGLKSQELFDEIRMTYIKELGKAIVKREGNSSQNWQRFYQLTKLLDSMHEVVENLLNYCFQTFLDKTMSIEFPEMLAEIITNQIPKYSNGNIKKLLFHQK
Method in brief: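 Antagonist-mode qHTS: compound titrations added to GRE-bla HeLa cells, then dexamethasone 2 nM final; 18 h, 37 C. CCF4 FRET fluorescence normalized to dexamethasone and DMSO; IC50 from Hill fit.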

[3] = target: Peroxisome proliferator-activated receptor delta (Homo sapiens) (UniProt Q03181); test: qHTS assay for small molecule agonists of peroxisome proliferator-activated receptor delta signaling (AID 588534; calls by dose curve;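 note: 0% = DMSO basal wells and 100% = positive control agonist at 10 µM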)
Chain of Peroxisome proliferator-activated receptor delta (Homo sapiens) (Q03181 whole entry, looked up): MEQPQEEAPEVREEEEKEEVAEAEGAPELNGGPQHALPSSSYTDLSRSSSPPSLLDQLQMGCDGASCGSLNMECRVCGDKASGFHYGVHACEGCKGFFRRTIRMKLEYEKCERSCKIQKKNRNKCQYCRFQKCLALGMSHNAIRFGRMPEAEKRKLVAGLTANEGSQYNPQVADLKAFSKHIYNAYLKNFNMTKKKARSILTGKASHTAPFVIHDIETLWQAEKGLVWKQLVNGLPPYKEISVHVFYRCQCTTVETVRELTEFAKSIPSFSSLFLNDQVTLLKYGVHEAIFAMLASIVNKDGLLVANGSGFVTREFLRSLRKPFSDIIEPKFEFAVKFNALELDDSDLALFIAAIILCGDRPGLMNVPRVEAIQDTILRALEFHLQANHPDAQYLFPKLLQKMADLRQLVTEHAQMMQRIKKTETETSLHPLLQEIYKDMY
Method in brief: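 Agonist-mode qHTS; reporter cells, 5 hrs 37 C pre-incubation; compound titration, 18 hrs 37 C; CCF4 dye, 2 hrs RT; fluorescence read. EC50/efficacy via Hill fit.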

[4] = target: Vitamin D3 receptor (Homo sapiens) (UniProt P11473); test: qHTS assay for small molecule antagonists of vitamin D receptor signaling (AID 588541; calls by dose curve;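 note: receptor activated by calcitriol during compound treatment; series mostly up to about 77 µM; % is set by controls: 0 for no effect and ±100 for the full control effect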)
Chain of Vitamin D3 receptor (Homo sapiens) (P11473 whole entry, looked up): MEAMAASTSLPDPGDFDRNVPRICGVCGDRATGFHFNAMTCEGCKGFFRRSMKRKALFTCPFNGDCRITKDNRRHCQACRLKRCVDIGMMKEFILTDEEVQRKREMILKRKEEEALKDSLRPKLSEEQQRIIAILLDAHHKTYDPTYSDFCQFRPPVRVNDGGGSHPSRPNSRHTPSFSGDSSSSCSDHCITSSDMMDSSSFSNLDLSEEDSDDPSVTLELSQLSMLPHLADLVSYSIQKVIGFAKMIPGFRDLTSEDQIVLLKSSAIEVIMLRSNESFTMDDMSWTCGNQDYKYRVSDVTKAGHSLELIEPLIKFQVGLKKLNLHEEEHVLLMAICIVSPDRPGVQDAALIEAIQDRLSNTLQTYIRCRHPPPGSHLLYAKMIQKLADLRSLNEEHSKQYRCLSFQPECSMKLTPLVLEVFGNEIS
Method in brief: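 VDR-UAS-bla HEK293T cells in 2% charcoal-stripped FBS were stimulated with 1-alpha,25-dihydroxyvitamin D3 (3 nM final) plus compound for 16 h at 37 C. The beta-lactamase CCF4 readout was normalized to 50 nM agonist and DMSO, and Hill fits gave IC50.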

[5] = qHTS assay for small molecule agonists of retinoid X receptor alpha signaling (AID 588544; calls by dose curve;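 for activation: 0% = DMSO basal wells and 100% = reference agonist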); conditions: HEK293T RXRa-UAS-bla, beta-lactamase reporter, 18 h; 530 nm emission
[6] = target: Retinoic acid receptor RXR-alpha (Homo sapiens) (UniProt P19793); test: as above
Chain of Retinoic acid receptor RXR-alpha (Homo sapiens) (P19793 whole entry, looked up): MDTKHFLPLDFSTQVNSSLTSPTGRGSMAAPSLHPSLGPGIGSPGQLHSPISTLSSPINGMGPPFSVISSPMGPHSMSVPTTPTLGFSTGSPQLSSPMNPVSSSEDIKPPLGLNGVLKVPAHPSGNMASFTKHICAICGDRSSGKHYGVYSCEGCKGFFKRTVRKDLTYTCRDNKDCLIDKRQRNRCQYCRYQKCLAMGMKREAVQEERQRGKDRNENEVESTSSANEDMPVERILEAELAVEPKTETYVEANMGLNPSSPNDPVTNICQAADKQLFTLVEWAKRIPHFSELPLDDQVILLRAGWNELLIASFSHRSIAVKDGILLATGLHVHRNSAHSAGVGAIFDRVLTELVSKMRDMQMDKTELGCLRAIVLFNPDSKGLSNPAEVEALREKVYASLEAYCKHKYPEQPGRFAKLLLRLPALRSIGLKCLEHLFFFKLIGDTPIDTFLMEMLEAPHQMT

[7] = qHTS assay for small molecule antagonists of retinoid X receptor alpha signaling (AID 588546; active = well fitted inhibition curve with a large enough effect in the signal ratio, with a control signal flat, not every such curve was filed as active; the % refers to the signal ratio;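 note: cells stimulated with 9-cis-retinoic acid as agonist; % is set by controls: 0 for no effect and ±100 for the full control effect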); conditions: HEK293T RXRa-UAS-bla, beta-lactamase ratio, antagonist mode; measured here: W530 green channel, cytotoxicity proxy
Method in brief: (§1)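 Beta-lactamase reporter inhibition, read as CCF4 fluorescence ratio (ex 405, em 460/530 nm) after 2 h at RT. HEK293T UAS-bla cells, 2500/well, were stimulated with 9-cis-RA at 500 or 100 nM final alongside test compound for 18 h at 37 C.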

[8] = target: Retinoic acid receptor RXR-alpha (Homo sapiens) (UniProt P19793); test: as above; conditions: HEK293T RXRa-UAS-bla, beta-lactamase ratio, antagonist mode
Method in brief: as §1

[9] = target: Thyroid hormone receptor beta (Homo sapiens) (UniProt P10828); test: qHTS assay for small molecule antagonists of thyroid hormone receptor beta signaling (AID 588547; active = well fitted inhibition curve with a large enough effect in the signal ratio, with a control signal flat, not every such curve was filed as active; the % refers to the signal ratio;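 note: cells stimulated with 0.4 nM T3 agonist during compound exposure; series mostly up to about 77 µM; % is set by controls: 0 for no effect and ±100 for the full control effect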); conditions: TR-UAS-bla HEK293, beta-lactamase ratio, antagonist mode, 18 h
Chain of Thyroid hormone receptor beta (Homo sapiens) (P10828 whole entry, looked up): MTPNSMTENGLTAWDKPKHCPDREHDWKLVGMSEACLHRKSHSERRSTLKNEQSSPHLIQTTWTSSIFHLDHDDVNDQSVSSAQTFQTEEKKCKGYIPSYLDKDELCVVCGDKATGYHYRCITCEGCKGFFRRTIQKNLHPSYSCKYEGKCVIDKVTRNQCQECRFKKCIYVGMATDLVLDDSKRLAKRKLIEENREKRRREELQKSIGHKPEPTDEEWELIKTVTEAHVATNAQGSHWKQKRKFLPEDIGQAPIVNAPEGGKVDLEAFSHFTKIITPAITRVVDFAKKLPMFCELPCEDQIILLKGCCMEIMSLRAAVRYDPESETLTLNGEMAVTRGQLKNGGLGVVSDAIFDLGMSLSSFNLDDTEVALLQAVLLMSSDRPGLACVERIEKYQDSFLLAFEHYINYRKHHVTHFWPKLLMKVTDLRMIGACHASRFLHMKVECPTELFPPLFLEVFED
Method in brief: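 TR-UAS-bla GripTite HEK293 cells in 2% charcoal/dextran FBS medium; compounds 0.59 nM to 92 uM with T3 at 0.4nM final, 18 h at 37 C. Beta-lactamase read by CCF4 fluorescence (460/530 nm); Hill fits gave IC50 and efficacy.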

[10] = qHTS assay for environmental chemicals that activate the Aryl hydrocarbon Receptor (AhR) signaling pathway (AID 651777); conditions: 1A2-DRE human hepatoma cells, luciferase, 24 h; activation: stronger effect = higher value; note: nearly all actives have a fitted effect of over 15% in size; note: potency is the fitted concentration of half-maximal effect; for activation: % of control where 0% means no effect
Method in brief: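 Luminescence (One-Glo, 30 min, room temperature) reports AhR-driven luciferase in stably transfected human hepatoma cells bearing DRE and CYP1A2 promoter. Cells (1,200/well) were treated with compound for 24 hr at 37 C in qHTS format.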

[11] = target: Peroxisome proliferator-activated receptor alpha (Homo sapiens) (UniProt Q07869); test: qHTS assay for small molecule agonists of the peroxisome proliferator-activated receptor alpha (PPARalpha) signaling pathway (AID 651778); conditions: PathHunter PPARalpha complementation, chemiluminescence, 6 h; max response: stronger effect = higher value; note: % of control where 0% means no effect
Chain of Peroxisome proliferator-activated receptor alpha (Homo sapiens) (Q07869 whole entry, looked up, the tested form may be a part): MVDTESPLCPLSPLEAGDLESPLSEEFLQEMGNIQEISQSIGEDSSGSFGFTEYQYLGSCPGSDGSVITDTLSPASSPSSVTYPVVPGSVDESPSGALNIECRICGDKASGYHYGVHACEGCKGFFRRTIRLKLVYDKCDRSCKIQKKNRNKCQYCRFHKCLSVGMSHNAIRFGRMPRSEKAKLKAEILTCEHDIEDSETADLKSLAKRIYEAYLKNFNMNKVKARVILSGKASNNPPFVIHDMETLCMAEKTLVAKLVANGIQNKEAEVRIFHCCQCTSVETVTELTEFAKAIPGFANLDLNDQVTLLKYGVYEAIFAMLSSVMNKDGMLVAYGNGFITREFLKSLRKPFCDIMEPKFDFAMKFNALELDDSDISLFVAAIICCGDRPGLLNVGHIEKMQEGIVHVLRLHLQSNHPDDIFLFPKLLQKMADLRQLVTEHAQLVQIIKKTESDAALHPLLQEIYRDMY
Method in brief: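 Enzyme-fragment complementation assay in which ligand-bound PPARalpha translocates and forms an active enzyme that generates chemiluminescence. Cells were plated overnight, exposed to compound for 6 hr at 37 C, and then given detection reagent for 60 min at room temperature.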

[12] = qHTS assay for small molecule agonists of the antioxidant response element (ARE) signaling pathway measured by Nrf2-dependant transcriptional activity - cell viability counter screen (AID 720653; active = well fitted curve in the direction sought with a large enough effect in the repeat runs; an effect the other way counts as inactive or inconclusive; note: % is set by controls: 0 for no effect and ±100 for the full control effect); conditions: ARE-bla HepG2 viability, CellTiter-Glo ATP luminescence, 16 h; max response: stronger effect = lower value
Method in brief: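 ARE-bla HepG2 cells treated with compounds for 16 h at 37C; this counter screen measures viability as intracellular ATP by CellTiter-Glo luminescence after 30 min at room temperature.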

[13] = qHTS assay for cell viability of HEK293 cells (AID 743288); conditions: ATP luminescence (CellTiter-Glo), 18 h; max response: stronger effect = lower value; note: % is set by controls: 0 for no effect and ±100 for the full control effect; nearly all actives have a fitted effect of over 50% in size
Method in brief: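 ATP luminescence (CellTiter-Glo) reports metabolically competent cell number after parental HEK293 cells, 2,000/well, were treated with DMSO-dissolved compounds for 18 h at 37 C; reagent incubation 30 min, room temperature.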

[14] = qHTS assay for cell viability of the p53RE-bla HCT-116 cell line (AID 743292); note: % is set by controls: 0 for no effect and ±100 for the full control effect; nearly all actives have a fitted effect of over 55% in size
Method in brief: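 ATP-based luminescent viability (CellTiter-Glo, 30 min RT) after 16 h compound treatment at 37 C of p53RE-bla HCT-116 cells, seeded at 4,000 cells/well and rested 5 h before dosing.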

[15] = target: Vitamin D3 receptor (Homo sapiens) (UniProt P11473); test: qHTS assay for small molecule agonists of vitamin D receptor signaling (AID 588543; calls by dose curve;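 note: 0% = DMSO basal and 100% = reference agonist control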)
Method in brief: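 β-lactamase reporter, VDR-UAS-bla HEK293T, agonist mode. Cells plated 5 h at 37 °C, compound titration 16 h at 37 °C, CCF4 dye 2 h RT, ratio 460/530 nm. Hill fit → EC50, efficacy vs 50 nM 1α,25-(OH)2D3.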

[16] = target: Thyroid hormone receptor beta (Homo sapiens) (UniProt P10828); test: qHTS assay for small molecule agonists of thyroid hormone receptor beta signaling (AID 588545; calls by dose curve)
Method in brief: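 HEK 293 TR-UAS-bla; agonist mode; 18 hrs, 37 C; CCF4, ex 405/em 460 and 530 nm; norm. T3 10 nM = 100%, DMSO = 0%; Hill fit → EC50, efficacy.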

[17] = qHTS assay for small molecule activators of the p53 signaling pathway (AID 651743; active = well fitted activation curve with a large enough effect in the signal ratio, not every such curve was filed as active; the % refers to the signal ratio; note: series mostly up to about 92 µM; % of control where 0% means no effect); conditions: HCT-116 p53RE-bla, beta-lactamase FRET ratio, 16 h; activation: stronger effect = higher value
Method in brief: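 Following 16 hours of compound exposure at 37 C, HCT-116 cells bearing the p53RE-bla reporter were loaded with LiveBLAzer B/G FRET substrate for 2 hours at room temperature and fluorescence intensity was recorded.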

[18] = target: Nuclear receptor subfamily 1 group I member 2 (Rattus norvegicus) (UniProt Q9R1A7); test: qHTS assay for small molecule activators of the rat pregnane X receptor (rPXR) signaling pathway (AID 651751; call rule not given here; note: 0% is about no effect); conditions: rPXR reporter cells, luciferase (One-Glo), 24 h
Chain of Nuclear receptor subfamily 1 group I member 2 (Rattus norvegicus) (Q9R1A7 whole entry, looked up): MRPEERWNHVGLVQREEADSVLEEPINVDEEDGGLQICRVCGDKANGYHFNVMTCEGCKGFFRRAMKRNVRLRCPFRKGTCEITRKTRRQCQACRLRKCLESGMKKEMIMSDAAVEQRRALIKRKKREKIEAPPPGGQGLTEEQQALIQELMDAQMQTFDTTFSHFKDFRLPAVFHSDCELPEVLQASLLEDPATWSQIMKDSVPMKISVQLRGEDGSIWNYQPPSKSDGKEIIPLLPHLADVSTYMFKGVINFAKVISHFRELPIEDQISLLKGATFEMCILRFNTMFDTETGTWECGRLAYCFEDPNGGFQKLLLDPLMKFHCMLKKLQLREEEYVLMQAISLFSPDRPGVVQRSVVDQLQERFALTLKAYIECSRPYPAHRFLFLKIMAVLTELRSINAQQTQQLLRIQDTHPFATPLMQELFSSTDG

[19] = qHTS assay for small molecule antagonists of peroxisome proliferator-activated receptor delta signaling (AID 588535); conditions: HEK293T PPARd-UAS-bla, beta-lactamase FRET ratio, 18 h; 460 nm channel;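 note: cells co-treated with a PPAR-delta agonist as stimulator during compound exposure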
Method in brief: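 Fluorescence from CCF4-loaded GeneBLAzer PPAR-delta-UAS-bla HEK293T cells (2 hrs RT loading) quantified reporter inhibition after an 18 hr, 37 C compound exposure across a titration.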

[20] = qHTS assay for small molecule agonists of the antioxidant response element (ARE) signaling pathway measured by Nrf2-dependant transcriptional activity (AID 720636; active = well fitted curve in the direction sought with a large enough effect in the repeat runs; an effect the other way counts as inactive or inconclusive; note: % of control where 0% means no effect)
Method in brief: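 Nrf2-dependent transcription read as ONE-Glo luciferase signal from ARE-luc HepG2 reporter cells after 16 hr compound treatment at 37 C, 5% CO2, in assay medium with 1% dialyzed FBS.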

CNC(=O)N(C)c1nc2ccccc2s1
inactive: activation [1] 4.82% | Potency [2] | outcome [3] | Potency [4] | Potency [6] | max response [8] -2.41% | activity change % (negative = inhibition) [9] 9.18% | max response [11] -2.93% | max response [12] -8.17% | max response [13] -16.4% | Potency [14]
-6.4%: max response [5]
active: Potency [10] 44.7 µM
0.29%: max response [7]

O=C(Nc1ccccc1)Nc1ccnc(Cl)c1
inactive: activation [1] -3.44% | outcome [3] | Potency [4] | outcome [15] | Potency [16] | activity change % (negative = inhibition) [9] 16% | activation [17] 4.1% | activation [10] 11% | max response [11] -0.317% | max response [12] -3.22% | max response [13] -3.84% | Potency [14] | max response [18] 9.67%

CNP(=O)(OC)Oc1ccc(C(C)(C)C)cc1Cl (stereo not drawn)
45%: max response [19]
2.01%: max response [7]
10.3%: max response [5]
inactive: outcome [3] | Potency [4] | outcome [15] | Potency [6] | Potency [16] | max response [8] 11.9% | activation [17] 6.28% | activation [10] 5.81% | max response [11] -2.32% | max response [12] 8.45% | max response [13] -10.1% | Potency [14] | max response [18] 11.5%

CN/C(=N\[N+](=O)[O-])NCc1cnc(Cl)s1
-9.8%: max response [7]
-16.2%: max response [5]
inactive: Potency [6] | Potency [16] | max response [8] -1.36% | activity change % (negative = inhibition) [9] -15.1% | activation [10] 1.58% | max response [11] -0.992% | Potency [20] | max response [12] 0.65% | max response [13] -4.28% | Potency [14] | max response [18] 6.52%

Brc1ccc(Oc2ccccc2)cc1
inactive: Potency [2] | outcome [3] | Potency [4] | outcome [15] | Potency [6] | max response [8] 1.13% | activity change % (negative = inhibition) [9] -9.48% | activation [17] 1.17% | activation [10] -0.643% | max response [11] -0.584% | Potency [20] | max response [12] -10.2% | max response [13] -5.38% | Potency [14] | max response [18] -2.47%
-7.34%: max response [7]
2.82%: max response [19]
-12.9%: max response [5]

CCOP(=S)(OCC)SCCl
inactive: Potency [2] | outcome [15] | activity change % (negative = inhibition) [9] -1.44% | activation [17] 0.473% | activation [10] 0.0178% | max response [11] -3.54% | Potency [20] | max response [12] -13.5% | max response [13] -19.2% | Potency [14] | max response [18] -4.02%

Cc1nn(-c2cc(NS(C)(=O)=O)c(Cl)cc2Cl)c(=O)n1C(F)F
10.2%: max response [5]
-3.07%: max response [7]
-1.23%: max response [19]
inactive: outcome [3] | Potency [4] | outcome [15] | Potency [6] | Potency [16] | max response [8] -28.1% | activity change % (negative = inhibition) [9] -13.9% | activation [17] -4.43% | activation [10] -2.63% | max response [11] -0.197% | Potency [20] | max response [12] 1.41% | max response [13] -6.27% | Potency [14] | max response [18] -0.675%
